Reference: PubChem BioAssay (NCI)
Compounds without any hit were thinned out: in the full panel of roughly 83,000, 20% have a hit.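 Compound tested at a single concentration for 48 hours in 96-well plates; a percent growth value below 10 was scored as active.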 Activity calls are given as the source filed them.

Tests used:
Test in all cases: NCI-60 one-dose screen, 48 h (100 = growth as untreated, 0 = no growth, -100 = all killed)
Details in all cases: 10 µM unless noted
[1] = system: NCI-H23 lung
[2] = system: NCI-H226 lung
[3] = system: NCI-H322M lung
[4] = system: HOP-62 NSCLC
[5] = system: NCI-H460 lung
[6] = system: HOP-92 NSCLC
[7] = system: NCI-H522 lung
[8] = system: A549/ATCC NSCLC
[9] = system: 786-0 renal
[10] = system: COLO 205 colon

Measured: growth

COc1ccc(-c2nn(-c3ccc(NC(=O)Nc4ccc(Cl)c(Cl)c4)cc3)cc2-c2ccncc2)cc1Cl
active: [1] 6.03% | [2] 6.82% | [5] -21.1% | [6] -17% | [7] 0.622% | [9] 2.7% | [10] -47.7%
inactive: [3] 47.2% | [4] 20.7% | [8] 15%

CC1OC(n2c3ccccc3c3c4c(c5c6ccccc6[nH]c5c32)C(=O)N(CCN[C@@H]2CCC[C@H]2N)C4=O)CC(O)C1O (stereo not given in full)
inactive: [1] 13.2% | [2] 17.4% | [3] 25.4% | [6] 72% | [8] 14.1% | [9] 32.2%
active: [4] 5.12% | [5] -62% | [7] -9.89% | [10] 1.5%

COC(=O)c1oc2c(C(=O)/C=C/c3ccc(OC)cc3)c(OCCN3CCOCC3)ccc2c1C
active: [2] -5.76% | [3] 0.995% | [4] -6.52% | [5] -20.9% | [6] -44.8% | [7] -20% | [8] 2.83% | [9] -6.7% | [10] -20.9%
inactive: [1] 18.7%

CN(C)CCS(=O)(=O)Nc1cc(-c2ccc3ncnc(Nc4ccc(F)c(Cl)c4)c3c2)cnc1Cl
active: [1] -10.1% | [2] 1.48% | [3] -21.5% | [4] -5.38% | [5] 7.68% | [6] -21.4% | [7] -17.7% | [8] -31.7% | [10] -80%
inactive: [9] 12.8%

COc1cc(-c2nc3sc(C)cn3c2/C=C2\C(=O)Nc3ccccc32)c(Br)c(OC)c1OC
active: [5] 8.76% | [7] -10.6%
inactive: [1] 74.4% | [2] 80.1% | [3] 55.8% | [4] 26% | [6] 44.2% | [8] 50.3% | [9] 22.9% | [10] 52.7%

Nc1ncnc2c1c(C(F)(F)F)cn2[C@@H]1O[C@H](CO)[C@@H](O)[C@H]1O
inactive: [3] 19.5% | [8] 10.5% | [9] 13.5%
active: [1] 2.27% | [2] -13.8% | [4] -4.3% | [5] 7.65% | [6] -12.8% | [7] -14.1% | [10] -42.1%

CCOC(=O)c1noc2c1CCc1cn(Cc3cc(OC)cc(OC)c3)cc1-2
inactive: [1] 97.6% | [2] 101% | [3] 102% | [4] 95.6% | [5] 109% | [6] 104% | [7] 46.5% | [8] 103% | [9] 101% | [10] 115%

Fc1ccc(/C=N/n2c(-c3cc(Cl)cc(Cl)c3Cl)nn(CNc3ccc(Cl)nn3)c2=S)cc1
inactive: [1] 86.3% | [2] 97.1% | [3] 94.9% | [4] 82.4% | [5] 112% | [6] 49.5% | [7] 82.8% | [8] 99.3% | [9] 85.5% | [10] 100%

CCNc1cc(S(=O)(=O)O)ccc1C
inactive: [1] 103% | [2] 103% | [3] 112% | [4] 90.8% | [5] 112% | [6] 104% | [7] 93.3% | [8] 81.3% | [9] 99.8% | [10] 92.8%

Cc1cc2nc(-c3c(N)ncc(C#N)c3-c3ccc(Cl)cc3)[nH]c2cc1C
inactive: [1] 50% | [2] 91.7% | [3] 81.1% | [4] 83.5% | [5] 43.2% | [6] 10.6% | [7] 41.2% | [8] 36.4% | [9] 75.1% | [10] 67.4%

NS(=O)(=O)c1ccc(CCN2C(=O)/C(=C\c3ccc(Cl)cc3)C=C2c2ccc(Oc3ccccc3)cc2)cc1
inactive: [1] 84% | [2] 72.7% | [3] 79.2% | [4] 95.9% | [5] 69% | [6] 84.7% | [7] 56.1% | [8] 51.8% | [9] 91.1% | [10] 80%

Nc1n[nH]c2cccc(C#Cc3cccc(NC(=O)c4cccc(C(F)(F)F)c4)c3)c12
active: [6] -4.2%
inactive: [1] 39.5% | [2] 44% | [3] 46.5% | [4] 28.3% | [5] 40.3% | [7] 41.2% | [8] 43.4% | [9] 23.1% | [10] 16.5%

C=CC(=O)Nc1cccc(Nc2nc(Nc3ccc(OCCOC(F)F)cc3)ncc2F)c1
active: [6] -0.338% | [7] -7.77%
inactive: [1] 75.2% | [2] 22.5% | [3] 10.3% | [4] 29.1% | [5] 37.4% | [8] 30.9% | [9] 20% | [10] 63.5%

C=CC(C)(O)CCC1C(=C)CCC2C(C)(C)CCCC12C (stereo not given)
inactive: [1] 94.2% | [2] 105% | [3] 98.3% | [4] 102% | [5] 112% | [6] 126% | [7] 72.4% | [8] 77.5% | [9] 99.6% | [10] 123%

COc1cc(Cn2cc3c(c2)-c2onc(CO)c2CC3)cc(OC)c1OC
inactive: [1] 92.7% | [2] 81.5% | [3] 85.1% | [4] 85.7% | [5] 93.6% | [6] 67% | [7] 87.7% | [8] 99.8% | [9] 90.9% | [10] 107%

O=C1c2ccccc2OC=C(c2ccccc2)N1CCCCN1CCCCC1
inactive: [1] 67.2% | [2] 84.3% | [3] 91.2% | [4] 38.1% | [5] 46.7% | [6] 40.2% | [7] 25% | [8] 46.8% | [9] 95.4%
active: [10] -33.6%

O=C(Nc1cccc(-n2ccc3c(NC(=O)c4ccccc4)ncnc32)c1)Nc1ccc(Cl)c(C(F)(F)F)c1
inactive: [1] 31.9% | [2] 55.1% | [3] 60.2% | [4] 56.8% | [5] 14.4% | [6] 29.2% | [7] 11.8% | [8] 28.3% | [9] 53.2% | [10] 20.9%

Nc1ncnc2c1ccn2-c1cccc(NC(=O)c2cccc(C(F)(F)F)c2)c1
inactive: [1] 90.6% | [2] 70.2% | [3] 55.8% | [4] 91.7% | [5] 45.8% | [7] 56.2% | [8] 50.7% | [9] 101% | [10] 75.7%
active: [6] -1.72%

COc1cc(NC(C)CCCN2C(=O)c3ccccc3C2=O)c2ncccc2c1OC (stereo not given)
inactive: [1] 91.6% | [2] 98.2% | [3] 79.5% | [4] 80.7% | [5] 103% | [6] 45.4% | [7] 70.8% | [8] 100% | [9] 91.1% | [10] 101%

O=c1[nH]ccc2nc(N3CCC(O)CC3)nc(Nc3cccc(C(F)(F)F)c3)c12
inactive: [1] 62.2% | [2] 57.4% | [3] 102% | [4] 92.9% | [5] 73.4% | [6] 105% | [7] 51.7% | [8] 53.4% | [9] 58.3% | [10] 35.7%

O=C(CSc1nnc(-c2cc3c([nH]c4ccccc43)c(-c3cccc(O)c3)n2)n1-c1ccccc1)c1ccccc1
inactive: [1] 80.2% | [2] 93.4% | [3] 89.7% | [4] 59.3% | [5] 65.3% | [6] 67.6% | [7] 23% | [8] 69.9% | [9] 18.8% | [10] 105%

O=C(NCCNc1nccc(-c2c(-c3cccc(O)c3)nc3sccn23)n1)c1cc(N2CCOCC2)cc(C(F)(F)F)c1
inactive: [1] 106% | [2] 106% | [3] 107% | [4] 136% | [5] 96.2% | [6] 87.7% | [7] 78.6% | [8] 88.6% | [9] 86.6% | [10] 32.7%

O=C1C(SCCO)=C(SCCO)C(=O)N1c1ccc(-c2ccccc2)cc1
inactive: [1] 88.9% | [2] 74.9% | [3] 124% | [4] 91.5% | [5] 108% | [6] 39.9% | [8] 105% | [9] 82.3%
active: [7] -61.3% | [10] -56.5%

COc1ccc(/C=N/C2=NNC(C)(c3ccccc3O)N2C(Cc2c[nH]c3ccccc23)C(=O)O)cc1 (stereo not given)
active: [6] 2.13% | [10] 8.42%
inactive: [1] 22.8% | [2] 53.2% | [3] 56.1% | [4] 32.7% | [5] 20.4% | [7] 18.9% | [8] 42.5% | [9] 58.3%

O=C(Nc1ccc(-n2ccc3c(NC(=O)c4ccccc4)nccc32)cc1)Nc1ccc(Cl)c(Cl)c1
inactive: [1] 42.4% | [2] 68%
active: [3] -5.58% | [4] -58.1% | [5] -65.4% | [6] -6.97% | [7] -58.6% | [8] -75.8% | [9] -84% | [10] -53.4%

CCOc1ccc(Cc2nccc3cc(OCC)c(OCC)cc23)cc1OCC
inactive: [1] 34% | [2] 73.3% | [3] 66.8% | [4] 67.7% | [5] 48% | [6] 52% | [7] 56.4% | [8] 64.6% | [9] 64.8% | [10] 76.2%

Clc1ccc(OCc2nc(-c3ccccc3)n[nH]2)c(Cl)c1
inactive: [1] 97.6% | [2] 89.9% | [3] 101% | [4] 86.8% | [5] 99.3% | [6] 90.8% | [7] 92% | [8] 97.1% | [9] 108% | [10] 90.5%
